The values below come from PubChem BioAssay (Tox21).

Structures are written as SMILES. Several values for one entry are separate records, joined by “and”; a condition that tells them apart may be missing. Identical values can stand only once. Results filed as inconclusive are left out. Some structures have more than one record in an assay (separate samples or runs), and their calls can disagree. Activity calls are given as the source filed them. Calls follow the shape of the dose curve; as a rule, active = well fitted curve in the direction sought with a large enough effect in the repeat runs; inconclusive = weak or mixed curves; inactive = no such curve, though single readings can be large; an effect the other way counts as inactive or inconclusive.

The nature of test [1]: A CellTox Green Cytotoxicity Assay to monitor cytotoxicity in HEK293 cells - 40 hour (AID 1224871). Also: nearly all actives have a fitted effect of over 45% in size. Also: potency is read from the fitted curve at half-maximal effect. The method, boiled down: (§1)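 HEK293 cells premixed with CellTox Green dye were seeded at 600 cells/well and left 5 h at 37 C/5% CO2 before pin transfer of 23 nL compound in DMSO. Fluorescence from dye bound to dead-cell DNA was read during 40 h treatment.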
A short description of test [2]: qHTS RealTime-Glo MT Cell Viability Assay in HepG2 cells - 8 hour (AID 1224873). Also: nearly all actives have a fitted effect of over 55% in size. The essentials:
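Real-time viability: cells seeded at 600 per well together with NanoLuc and cell-permeant prosubstrate, compounds added after 5 h incubation. Luminescence tracked at 0, 8, 16, 24, 32 and 40 h of exposure.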

The nature of test [3]: A CellTox Green Cytotoxicity Assay to monitor cytotoxicity in HEK293 cells - 24 hour (AID 1224875). Also: series mostly up to about 77 µM; nearly all actives have a fitted effect of over 45% in size. The essentials:
as §1

A short description of test [4]: A CellTox Green Cytotoxicity Assay to monitor cytotoxicity in HepG2 cells - 16 hour (AID 1224876). Also: nearly all actives have a fitted effect of over 45% in size. Also: potency is read from the fitted curve at half-maximal effect. The method, boiled down:
(§2)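 HepG2 cells were seeded together with the CellTox Green dye at 600 cells/well, left 5 h at 37 C/5% CO2, then given compounds in DMSO. Fluorescence from dye bound to dead-cell DNA was read repeatedly over 40 h of treatment at 37 C.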

Test [5] in a line: qHTS RealTime-Glo MT Cell Viability Assay in HepG2 cells - 32 hour (AID 1224877). Also: nearly all actives have a fitted effect of over 55% in size. Also: potency is read from the fitted curve at half-maximal effect. The essentials: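 Luminescence read-out: viable HepG2 cells reduce a prosubstrate to a NanoLuc substrate, giving a signal proportional to live cell number. Reads taken at 0, 8, 16, 24, 32 and 40 h of compound exposure at 37 C.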
Test [6] can be described thus: A CellTox Green Cytotoxicity Assay to monitor cytotoxicity in HepG2 cells - 24 hour (AID 1224878). Also: nearly all actives have a fitted effect of over 45% in size. Also: potency is read from the fitted curve at half-maximal effect. The method, boiled down:
as §2

The nature of test [7]: A CellTox Green Cytotoxicity Assay to monitor cytotoxicity in HepG2 cells - 40 hour (AID 1224879). Also: nearly all actives have a fitted effect of over 40% in size. Also: potency is read from the fitted curve at half-maximal effect. The method, boiled down:
as §2

Test [8] is described as follows: qHTS RealTime-Glo MT Cell Viability Assay in HEK293 cells - 16 hour (AID 1224872). Also: nearly all actives have a fitted effect of over 50% in size. Also: potency is read from the fitted curve at half-maximal effect. The essentials:
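Nonlytic real-time viability readout: viable cells convert prosubstrate to NanoLuc substrate, giving luminescence proportional to live cell number. HEK293, 600 cells/well, compound added after 5 h, continuous culture at 37 C.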

Test [9] is described as follows: qHTS RealTime-Glo MT Cell Viability Assay in HEK293 cells - 40 hour (AID 1224874). Also: nearly all actives have a fitted effect of over 50% in size. Also: potency is read from the fitted curve at half-maximal effect. The following applies: RealTime-Glo luminescence; max response: stronger effect = lower value. The essentials: (§3)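 HEK293 cells mixed with RealTime-Glo reagents (NanoLuc plus cell-permeant prosubstrate) at 600 cells/well, preincubated 5 h at 37 C/5% CO2, then given 23 nL compound in DMSO. Nonlytic luminescence from viable cells was read at 0, 8, 16, 24, 32 and 40 h.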

Test [10] can be described thus: qHTS RealTime-Glo MT Cell Viability Assay in HEK293 cells - 0 hour (AID 1224880). The method, boiled down:
as §3
% is scaled to controls: 0 for no effect and ±100 for the full control effect.

Take `O=P(O)(O)CN(CP(=O)(O)O)CP(=O)(O)O`: the cytotoxicity increase in [1] is 32.5% [at 15.8 µM] (inactive). For the same compound, the compound was called inactive in test [2]. Besides, in [3], the activity change was 29.5% [at 15.8 µM, stronger effect = higher value] (inactive). For the same compound, the Potency result in test [4], in test [5], in test [6] and in [7] was “inactive” throughout.

As to `O=[N+]([O-])c1cccc(CCl)c1`, the Potency entry in test [8], in test [3], in [4], in test [5], in test [6] and in [7] was “inactive” each time. Moreover, the result in [2] and in [10] was inactive. Also, the max response in test [9] is 6.77% (inactive).

Turning to `CCOC(=O)Nc1cccc(OC(=O)Nc2ccccc2)c1`, the Potency result in [1], in test [8], in test [3], in test [4] and in test [5] was “inactive” throughout. In addition, the compound was classed as inactive in [2] and in test [10].

Turning to `NNCc1ccccc1`, the Potency entry in [1], in [8], in test [3], in test [4], in test [5] and in test [6] was “inactive” in each case. In test [7], the Potency entry is “inactive”. Also, the result in test [2] and in test [10] was inactive.

`O=C(Cl)/C=C/C(=O)Cl`: the Potency entry in test [1], in [8], in test [4], in test [5], in test [6] and in test [7] was “inactive” throughout. The result in test [2] and in test [10] was inactive.

On to `O=c1[nH]c2ccccc2o1`, for which the Potency result in [1], in test [8], in [4], in test [5], in [6] and in test [7] was “inactive” throughout. Besides, the outcome in test [2] and in [10] was inactive. Also, in test [9], the max response is -0.283% (inactive).

As to `C[C@H](CN1CCOCC1)C(C(=O)N1CCCC1)(c1ccccc1)c1ccccc1`, the Potency result in [1], in [3], in test [4], in test [5], in test [6] and in [7] was “inactive” each time. For the same compound, the compound was classed as inactive in test [2] and in test [10].

Turning to `CON(C)C(=O)Nc1ccc(Br)c(Cl)c1`, the Potency result in test [1], in test [3], in test [4], in test [5], in test [6] and in test [7] was “inactive” in each case. Besides, the compound was classed as inactive in test [2] and in test [10].

As for `O=C1C2CC=CCC2C(=O)N1SC(Cl)(Cl)Cl` (stereo not given), the Potency in test [1] was 6.81 µM (active); in test [8], 3.83 µM (active); in [9], 43.5 µM (active) and 3.41 µM (active); in test [4], “inactive and 42.9 µM (active)”; in test [5], “inactive and 21.5 µM (active)”; in test [6], “inactive and 12.1 µM (active)”. The Potency entry in test [7] was “inactive and 10.8 µM (active)”. Besides, the call in [10] was inactive.

`CNC(=O)NC(O)C(Cl)(Cl)Cl` (stereo not given): the Potency result in test [8], in test [3], in [4], in test [5], in test [6] and in [7] was “inactive” throughout. Further, the compound was called inactive in test [2] and in [10]. Besides, the max response in test [9] is 9.22% (inactive).

With `c1ccc2c(c1)CCNC2`, the Potency entry in test [1], in test [3], in test [4], in test [5], in test [6] and in test [7] was “inactive” each time. Also, the outcome in test [2] and in test [10] was inactive.

For the compound `COc1cccc([C@@]2(O)CCCC[C@@H]2CN(C)C)c1`, the Potency entry in test [8], in [3], in test [4], in [5], in [6] and in [7] was “inactive” in each case. The call in test [2] and in test [10] was inactive. Besides, in test [9], the max response is 0.459% (inactive).

For `CCC1(c2cccc(O)c2)CCCCN(C)C1` (stereo not given), the Potency entry in [8], in test [3], in [4], in test [5], in [6] and in test [7] was “inactive” throughout. The compound was called inactive in [2] and in [10]. In addition, in [9], the max response is 3.71% (inactive).

As for `CCC(CC)(CNC(=O)CCCO)c1cccc(OC)c1`, the Potency entry in test [8], in test [3], in test [4], in [5], in [6] and in test [7] was “inactive” each time. The call in test [2] and in test [10] was inactive. For the same compound, in [9], the max response is 4.41% (inactive).

As to `CCN[C@@H](C)Cc1ccccc1`, the Potency entry in [8], in test [4] and in test [6] was “inactive” throughout. For the same compound, the compound was classed as inactive in test [2] and in test [10]. The max response in [9] is -5.07% (inactive). In addition, the Potency in test [7] was 0.154 µM (active).

For the compound `CC(C)(C)C(=O)C(Cl)Cl`, the Potency entry in [8], in [3], in [4], in test [6] and in [7] was “inactive” throughout. Besides, the result in [2] and in test [10] was inactive. In addition, in test [9], the max response was -2.49% (inactive).

On to `Cc1ccc(Cl)c(O)c1`, for which the Potency entry in [8], in [3], in [4], in test [6] and in test [7] was “inactive” each time. Moreover, the result in [2] and in test [10] was inactive. For the same compound, the max response in test [9] is 1.02% (inactive).

Regarding `Oc1ccc(Cc2ccc(O)cc2)cc1`, the outcome in test [2] and in test [10] was inactive. For the same compound, the Potency result in test [3], in test [4], in [5], in test [6] and in test [7] was “inactive” in each case.

As to `O=C(O)C(Cl)Br` (stereo not given), the Potency entry in test [8], in test [3], in test [4], in test [5], in [6] and in [7] was “inactive” throughout. For the same compound, the compound was classed as inactive in test [2] and in test [10].

On to `O=C(Cl)C(Cl)Cl`, for which the Potency result in test [8], in test [3], in test [4], in test [6] and in test [7] was “inactive” each time. The outcome in [2] and in test [10] was inactive. Moreover, the max response in test [9] is 1.34% (inactive).

Take `Nc1c(Cl)c(F)nc(OCC(=O)O)c1Cl`: the Potency entry in test [8], in test [3], in [4], in test [6] and in test [7] was “inactive” each time. For the same compound, the call in test [2] and in test [10] was inactive. The max response in test [9] is 2.97% (inactive).

Take `CCSC(=O)Cl`: the Potency entry in test [8], in test [4], in test [5], in test [6] and in [7] was “inactive” throughout. Also, the result in test [2] and in test [10] was inactive. The max response in test [9] was 15.5% (inactive).

Consider `CCOC(=O)CC(SP(=S)(OC)OC)C(=O)OCC` (stereo not given), for which the Potency result in test [8], in test [4], in test [5], in [6] and in [7] was “inactive” in each case. Moreover, the result in test [2] and in [10] was inactive. The max response in [9] was 11.4% (inactive).

For `CCOC(=O)NC(C)(C)Cc1ccc(Cl)cc1`, the Potency result in test [8], in test [4], in test [5], in test [6] and in [7] was “inactive” each time. Also, the compound was classed as inactive in test [2] and in [10]. The max response in test [9] was 0.66% (inactive).
